From PubChem BioAssay AID1481 (The Scripps Research Institute Molecular Screening Center, 2009) come the findings set out here.

SMILES strings stand for the structures. Where “and” joins values, the source holds several entries; their conditions need not be identical. Identical values can stand only once. Hit rate of the full screen: of about 220,000 compounds, about 920 (0.42%) were called active. Many of the other results were omitted from the sample, so actives are more common in it than they were. A number with no mark means an inactive call. Rule as the data show it: active = inhibition above about 15%; inactive = the rest.

For orientation: inhibition means the relative decrease from the control value, in per cent.

Transitional endoplasmic reticulum ATPase (Homo sapiens), sequence (P55072 whole entry, looked up): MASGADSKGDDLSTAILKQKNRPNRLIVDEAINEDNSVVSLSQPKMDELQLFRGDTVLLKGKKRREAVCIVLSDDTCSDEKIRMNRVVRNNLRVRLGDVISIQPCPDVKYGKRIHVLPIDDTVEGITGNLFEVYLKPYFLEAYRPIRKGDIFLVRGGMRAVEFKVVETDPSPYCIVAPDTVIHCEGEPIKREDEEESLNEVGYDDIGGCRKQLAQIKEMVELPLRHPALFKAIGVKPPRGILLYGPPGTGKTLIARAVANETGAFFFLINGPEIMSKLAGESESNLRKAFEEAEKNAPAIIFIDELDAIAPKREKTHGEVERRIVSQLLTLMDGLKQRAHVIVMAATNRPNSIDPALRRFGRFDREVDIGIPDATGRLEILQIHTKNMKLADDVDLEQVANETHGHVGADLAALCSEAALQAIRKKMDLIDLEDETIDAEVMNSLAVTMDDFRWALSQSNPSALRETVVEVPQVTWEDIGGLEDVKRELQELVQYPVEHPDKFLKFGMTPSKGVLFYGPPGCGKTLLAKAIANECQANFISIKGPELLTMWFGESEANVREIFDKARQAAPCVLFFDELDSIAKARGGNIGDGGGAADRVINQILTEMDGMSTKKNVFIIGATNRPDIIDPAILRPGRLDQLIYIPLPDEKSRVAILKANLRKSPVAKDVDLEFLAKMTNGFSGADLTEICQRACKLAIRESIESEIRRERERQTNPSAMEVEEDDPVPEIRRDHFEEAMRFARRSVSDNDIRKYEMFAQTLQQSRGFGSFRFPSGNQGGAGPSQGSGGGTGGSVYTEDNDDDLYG

This assay addresses Transitional endoplasmic reticulum ATPase (Homo sapiens) (UniProt P55072). As to the kind of experiment: p97 ATP hydrolysis blockers – biochemical, primary screen (AID 1481).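 Also: 0% = DMSO vehicle and 100% = wells lacking enzyme.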 The conditions noted are these: recombinant p97 ATPase, Kinase-Glo ATP luminescence, 3 h; at 8 µM; hits give high values. On the technique in general: Kinase-Glo measures the ATP left after a reaction by luminescence.
As to `Cc1ccc(NC2(C#N)C(=O)Nc3ccccc32)cc1` (centres undefined), the inhibition was 2.18%.

With `CC1CCC(NC(=O)C2c3ccccc3C(=O)N2Cc2ccc3c(c2)OCO3)CC1` (centres undefined), the inhibition is -6.03%. The figure for `COc1nc(N(C)C)nc(N2CC(=O)N(CCNS(=O)(=O)c3ccc(C)cc3)C2=N)n1` is 5.1%; for `O=C(NNC(=S)Nc1ccccc1)c1cccc(S(=O)(=O)N2CCOCC2)c1` it is 15.6% (active); for `Cc1ccc(C(O)P(=O)(OC(C)C)c2ccc(N(C)C)cc2)cc1` (centres undefined) it is 0.27%. Then `COC(=O)CNc1nc(Cl)nc(N2CCC(C)CC2)n1`, with -3.6%; and `CN(C)c1ccc(/C=C/C(=O)c2ccc(C(C)(C)C)cc2)cc1[N+](=O)[O-]`, with 3.04%. `C#CCOCCOCCOCCNc1nc(N2CCN(C(=O)[C@H](CCCCN)n3cc([C@@H](N)C(C)CC)nn3)CC2)nc(N2CCN(C(=O)[C@H](Cc3ccc(O)cc3)n3cc([C@@H](N)C(C)CC)nn3)CC2)n1` (some centres undefined): the inhibition is 13.3%. `Clc1ccc(C2=CSC3=Nc4cccc5cccc(c45)N23)cc1`: the inhibition was 33% (active). Turning to `COc1ccccc1CNC(=O)COc1ccc(C)nc1[N+](=O)[O-]`, the inhibition was 0.97%. Then `Cc1[nH][nH]c(=O)c1C(c1ccc(-c2ccc(Cl)cc2)o1)c1c(C)[nH][nH]c1=O`, with 18.4% (active). The figure for `S=C(Cc1ccc(Cl)cc1)N1CCOCC1` is -3.61%; for `O=C(N/N=C/c1ccccc1O)/C(=C/c1ccccc1)CCO` it is 2.01%. Then `CC(C)/C=N/NC(=O)c1cc(Br)ccc1O`, with -3.39%; and `CN1CCC(=NNC(=O)c2ccc(N(Cc3ccc(Cl)cc3)S(C)(=O)=O)cc2)CC1`, with -1.22%; and `COc1ccccc1NC(=O)c1cc(Cl)nc2ccccc12`, with 5.78%.

With `CC(=O)N1CCc2cc(Br)cc(S(=O)(=O)CCC(=O)Nc3c(C)n(C)n(-c4ccccc4)c3=O)c21`, the inhibition is 16.1% (active). Then `NC(=O)Cc1ccc2c(c1)[nH]c1ccccc12`, with 2.82%; and `Cc1ccc(S(=O)(=O)CC(=O)Nc2c(C)n(C)n(-c3ccccc3)c2=O)cc1`, with 0.73%. Then `Cc1cc(NC(=O)CCC(=O)N(c2ccccc2)C(C(=O)NC2CCCC2)c2ccncc2)no1` (centres undefined), with 3.62%; and `COc1ccccc1N1CCN(C(=O)C(=O)N/N=C/c2ccccc2F)CC1`, with 0.1%; and `C#CCOCCOCCOCCNc1nc(N2CCN(C(=O)C(Cc3ccc(O)cc3)n3cc(C(N)CC(C)C)nn3)CC2)nc(N2CCN(C(=O)C(Cc3ccc(O)cc3)n3cc(C(N)C(C)CC)nn3)CC2)n1` (centres undefined), with 14.7% (active). Then `CCN1C(=O)/C(=c2\s/c(=C3\Sc4ccccc4N3C)c(=O)n2C)N(C)C1=S`, with 2.09%; and `CN(CC(=O)NCCc1ccccc1)S(=O)(=O)c1cnc[nH]1`, with -2.11%; and `Oc1ccc2ccccc2c1C=Nc1ccccc1`, with 4.59%. As for `N=c1c2c3c(sc2ncn1N)CCCC3`, the inhibition was 5.38%. Take `CC(NCc1ccccc1OC1CCCC1)c1ccccc1` (centres undefined): the inhibition was 2.88%. The figure for `O=C(Nc1ccccc1Cl)/C(Cl)=C(\Cl)S(=O)c1ccccc1` (centres undefined) is 20% (active); for `CC(C)Sc1nnc([C@H](Cc2ccccc2)NC(=O)OC(C)(C)C)o1` it is -6.35%. Then `CC(CC(=O)Nc1ccccc1)n1ccnc1` (centres undefined), with -4.72%; and `COc1ccc(-c2[nH]ncc2/C=N/NC(=O)c2cc(Br)ccc2O)c(OC)c1`, with 19.8% (active). The figure for `O=C(c1ccc(OC2CCN(C(=O)c3cccnc3)CC2)cc1)N1CCCCCC1` is -2.04%; for `CCN1CCc2nc(NC(=O)c3cc(F)c(F)cc3Cl)sc2C1` it is 4.45%. Consider `Cc1ccc(Cn2c(SCC(=O)N/N=C/c3ccccc3OCC(=O)O)nc3ccccc32)cc1`, for which the inhibition was -13.9%. The figure for `COc1ccc2c(c1)CCc1cn3ncc(C#N)c3nc1-2` is 7.2%; for `O=C(c1nnc(-c2ccc(Cl)cc2)o1)C1CCCC1` it is -6.78%; for `CCc1nc2sc3c(Cl)ncnc3c2c2c1CCCC2` it is 6.87%. As for `O=C(Nc1cccc(F)c1)c1coc(=O)c(Br)c1`, the inhibition was -1.08%.

For `O=[N+]([O-])c1cc([N+](=O)[O-])c2cccnc2c1O`, the inhibition was -0.5%. The figure for `CCOc1c(CNCc2ccc(C(=O)O)cc2)cccc1OC` is 3.61%. Then `Cc1cccc2cc(CN(Cc3nnnn3Cc3ccccc3)C3CCCC3)c(=O)[nH]c12`, with 1.15%. Then `O=C(CCl)N(Cc1cccc([N+](=O)[O-])c1)c1cccc(Cl)c1`, with -3.6%. In the case of `CCCCN1C(=O)/C(=C/C=C2/C=Cc3ccccc3N2CC)SC1=S`, the inhibition is 6.25%. Regarding `Cc1ccc2c(c1)NCC(C(=O)NC1CCC(C)CC1)O2` (centres undefined), the inhibition was 18.4% (active). The figure for `Cc1cc(C(=O)NNC(=O)c2cccc(S(=O)(=O)N3CCOCC3)c2)c2ccccc2n1` is -3.18%. Then `Cc1ccccc1OCCC(=O)Nc1c(C)n(C)n(-c2ccccc2)c1=O`, with 3.48%.

Turning to `Cn1sc(=O)c2cc(S(=O)(=O)NC3CC3)ccc21`, the inhibition was 13.5%. In the case of `CC(=O)c1cc(C#N)c(N2CCCCC2)nc1C`, the inhibition is -1.2%. Then `COc1ccc(CS(=O)/C(Cl)=C(/Cl)C(=O)Nc2ccc(OC)nc2)cc1` (centres undefined), with 22% (active). Then `C=CCn1c(N)c(S(=O)(=O)c2cccs2)c2nc3ccccc3nc21`, with 6.58%. The figure for `CC(=O)Nc1nc2c(s1)C(=O)NCC(C)(C)C2` is 0.86%; for `O=C(/C=C/c1ccc(Cl)c([N+](=O)[O-])c1)c1ccc(O)cc1` it is 19.3% (active). In the case of `C=CCn1c(SCc2csc(C)n2)nc2scc(-c3ccc(C)o3)c2c1=O`, the inhibition is 3.29%. With `CC(C)Cn1c(N)c(C(=O)NCc2cccs2)c2nc3ccccc3nc21`, the inhibition is 4.74%. The figure for `C=CCNCCCCOc1ccccc1` is -1.97%; for `Oc1c(Cl)cc(Cl)c(Cl)c1Cc1c(O)c(Cl)cc(Cl)c1Cl` it is 31.6% (active); for `O=C(Nc1ccccc1Cl)c1ccc2nsnc2c1` it is 2.33%. The figure for `S=c1[nH]nc(-c2ccc(Cl)cc2)n1CC1CCCO1` (centres undefined) is -0.03%; for `CC(C)CNC(=O)/C=C/C(=O)O` it is 1.63% and 0.6%.
